Data: PubChem BioAssay
Active and inactive are the calls of the source.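 The calls were made as follows, unless noted: active = fluorescence slope after compound addition differing from the mean of all screened samples at 99.7% confidence, in either direction; inactive = the rest.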

Assays:
[1] = inhibitors of TNFa-induced NFkB p65 translocation, primary screen, imaging, HUVEC, MLSMR starter and 10KST1 sets (AID 438;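 active = inhibition above 20% together with a positive visual image hit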;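 also: compound added about 3h40 before a 20 min TNFalpha stimulation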;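 as to inhibition: signal is the nuclear over cytoplasmic p65 intensity ratio per well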); conditions: HUVEC TNFa-induced p65 nuclear translocation; cell count: measured here: nuclei count (cytotoxicity indicator), at 2.08 µM; inhibition: at 2 µM, stronger effect = higher value, 0% TNFa-plus-vehicle, 100% no-TNFa wells
[2] = reduction of polyQ htt aggregates in cells – imaging, exon1htt(103Q)mCFP cells, high-content imaging, primary screen (AID 483;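 active = visual image review flags a hit and inhibition of aggregation exceeds 20%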;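 also: compound exposure lasted 3 days before fixation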;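 as to nuclei count: percent of the per-plate median nuclei count of sample wells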); conditions: exon1htt(103Q)mCFP cell line, aggregate imaging, at 2 µM; inhibition of aggregation: stronger effect = higher value; nuclei count: measured here: cell count, toxicity
[3] = endothelial E-selectin expression blockers – imaging, HUVEC, immunofluorescence, MLSMR starter and 10KST1 sets, primary screen (AID 487;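 active = visually confirmed hit in the image check and inhibition above 20%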;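 as to inhibition: signal is fraction of cell area covered by stained E-selectin grains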;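 as to nuclei count: 100% = median nuclei count of all wells on the same plate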); conditions: HUVEC TNFalpha-induced E-selectin immunofluorescence imaging, at 2 µM; inhibition: stronger effect = higher value; nuclei count: measured here: cell number, toxicity
[4] = biological target: Voltage-gated potassium channel subunit beta-2 (Rattus norvegicus) (UniProt P62483); test: inhibitors of rat Kvbeta2 reductase activity – biochemical, NADPH fluorescence, primary screen (AID 622;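 active = fluorescence slope higher than the sample average by over 3 SD, cut at about -0.22 in these data, passing the limit was not always enough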;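 also: slope of raw intensity against log time taken from 70 to 1610 s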); conditions: recombinant KvBeta, 4-cyanobenzaldehyde reduction, at 10 µM, stronger effect = higher value
[5] = biological target: Voltage-gated potassium channel subunit beta-2 (Rattus norvegicus) (UniProt P62483); test: enhancers of rat Kvbeta2 NADPH turnover – biochemical, NADPH fluorescence, primary screen (AID 623;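 active = NADPH fluorescence slope more negative than the mean of all samples by about 3 SD, 99.7% confidence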;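 also: fluorescence intensity change per second fitted from 20 to 320 s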); conditions: Recombinant KvBeta, NADPH fluorescence decrease slope, 10 min; at 10 µM; stronger effect = lower value
[6] = biological target: Alpha-2C adrenergic receptor (Homo sapiens) (UniProt P18825); test: compounds altering alpha2C-coupled GIRK flux – cell-based, HEK293 alpha2C/GIRK1/2, thallium flux, primary screen (AID 624); conditions: thallium flux BTC fluorescence, at 10 µM, actives lie on both sides;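 also: slope of fluorescence ratio to pre-addition baseline per second over 15 to 24 s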
[7] = blockers of RIG-like receptor reporter activation – cell-based, Sendai virus stimulus, luciferase, 10K MLSCN set, TLR/RLR signaling modifier project, primary screen (AID 602276;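 active = inhibition at or above 50% at 10 µM; inactive = inhibition below 50%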;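 also: firefly luciferase from ISG56 promoter only with Renilla not read in this screen; 0% = Sendai virus plus DMSO and 100% = medium plus DMSO without virus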); conditions: HEK293 RL24 IRF3 luciferase reporter, at 10 µM, stronger effect = higher value
[8] = TLR3 IRF3 reporter activation blockers – cell-based, poly I:C stimulus, luciferase, 10K MLSCN set, primary screen (AID 602277;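 active = inhibition of the reporter signal at or above 50%; inactive = inhibition below 50%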); conditions: HEK293-TLR3 RL24 IRF3 luciferase reporter, at 10 µM, stronger effect = higher value

Voltage-gated potassium channel subunit beta-2 (Rattus norvegicus), sequence (P62483 whole entry, looked up): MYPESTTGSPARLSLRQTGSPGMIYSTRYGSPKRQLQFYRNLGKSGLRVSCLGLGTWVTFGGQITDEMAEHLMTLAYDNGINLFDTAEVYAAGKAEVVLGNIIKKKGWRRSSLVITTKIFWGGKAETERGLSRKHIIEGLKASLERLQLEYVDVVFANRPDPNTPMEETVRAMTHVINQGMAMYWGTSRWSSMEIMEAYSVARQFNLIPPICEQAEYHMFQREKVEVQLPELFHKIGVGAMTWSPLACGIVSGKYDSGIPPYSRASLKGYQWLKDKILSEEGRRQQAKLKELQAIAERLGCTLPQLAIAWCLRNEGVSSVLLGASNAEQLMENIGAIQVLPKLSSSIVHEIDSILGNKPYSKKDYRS
Alpha-2C adrenergic receptor (Homo sapiens), sequence (P18825 whole entry, looked up): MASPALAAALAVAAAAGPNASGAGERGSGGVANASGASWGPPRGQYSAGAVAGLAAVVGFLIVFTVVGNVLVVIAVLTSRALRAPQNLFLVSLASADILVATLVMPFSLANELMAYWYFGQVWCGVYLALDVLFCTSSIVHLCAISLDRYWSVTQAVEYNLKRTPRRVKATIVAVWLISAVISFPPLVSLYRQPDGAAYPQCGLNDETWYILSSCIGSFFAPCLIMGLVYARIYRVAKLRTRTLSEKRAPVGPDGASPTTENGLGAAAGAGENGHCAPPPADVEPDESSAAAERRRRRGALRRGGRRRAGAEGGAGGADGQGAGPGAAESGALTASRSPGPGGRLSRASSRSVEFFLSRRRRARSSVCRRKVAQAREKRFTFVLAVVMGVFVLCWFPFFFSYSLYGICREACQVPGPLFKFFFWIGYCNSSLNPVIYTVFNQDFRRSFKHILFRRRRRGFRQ

| SMILES | cell count [1] | inhibition [1] | inhibition of aggregation [2] | nuclei count [2] [%] | inhibition [3] | nuclei count [3] [%] | fluorescence slope [4] | NADPH fluorescence slope [5] | slope [6] | inhibition [7] | inhibition [8] |
| --- | --- | --- | --- | --- | --- | --- | --- | --- | --- | --- | --- |
| Cc1cc(C(=O)CSCCCn2c(=O)[nH]c3ccccc32)c(C)n1C | 494 | -3.3% (inactive) | 28.4% (inactive) | 84.7 | -68.3% (inactive) | 113 | -0.604 (inactive) | -9.1e-06 (inactive) | 0.00689 (inactive) | -10.6% (inactive) | -5.21% (inactive) |
| Cc1ccc(NC(=O)COS(=O)c2ccc(C)cc2)cc1 (centres undefined) | 420 | 5.8% (inactive) | 2.9% (inactive) | 94.3 | -11.2% (inactive) | 125 | -0.58 (inactive) | -2e-05 (inactive) | 0.00583 (inactive) | 6.94% (inactive) | -1.39% (inactive) |
| CC(C)CNS(=O)(=O)c1ccc(CCC(=O)NCc2ccco2)cc1 | 572 | 33.1% (active) | 7% (inactive) | 85 | -57.5% (inactive) | 137 | -0.511 (inactive) | 1.9e-05 (inactive) | 0.00549 (inactive) | 11.1% (inactive) | 14.7% (inactive) |
| Cn1c(=O)[nH]c(=O)c2c1nc(N1CCCCCC1)n2CCCSc1nc2ccccc2o1 | 256 | 4.7% (inactive) | -1.5% (inactive) | 102 | -64.8% (inactive) | 98.7 | -0.609 (inactive) | -4.5e-05 (inactive) | 0.00527 (inactive) | 14.2% (inactive) | 9.47% (inactive) |
| C=CCn1c(=O)c2ccccc2n2c(SC(C)C(=O)Nc3nc(-c4ccccc4)cs3)nnc12 (centres undefined) | 462 | 4% (inactive) | 21.8% (inactive) | 90.4 | -26% (inactive) | 107 | -0.483 (inactive) | -2.2e-05 (inactive) | 0.00616 (inactive) | 10.9% (inactive) | 34.2% (inactive) |
| O=C(CSc1nnc(-c2cnccn2)n1Cc1ccco1)c1ccc(Cl)cc1 | 287 | 16.6% (inactive) | -32.9% (inactive) | 95.7 | -8.9% (inactive) | 124 | -0.473 (inactive) | 4.5e-06 (inactive) | 0.00285 (inactive) | 8.56% (inactive) | 22.1% (inactive) |
| COc1ccc(CCNC(=O)c2cc(C(C)C)on2)cc1OC | 825 | 9.2% (inactive) | -27% (inactive) | 102 | 2.8% (inactive) | 110 | -0.567 (inactive) | -1.2e-05 (inactive) | 0.00632 (inactive) | 2.63% (inactive) | 18.2% (inactive) |
| O=C(NCCCn1ccnc1)c1csc2ccccc12 | 337 | 4.7% (inactive) | -23.2% (inactive) | 99.4 | -7.7% (inactive) | 113 | -0.414 (inactive) | -3.7e-05 (inactive) | 0.00227 (inactive) | 10.2% (inactive) | 27.4% (inactive) |
| C=CCn1c(Cc2cccs2)nnc1SCC(=O)Nc1ccc(OC)c(OC)c1 | 268 | 4% (inactive) | 19.5% (inactive) | 87.7 | -26.5% (inactive) | 134 | -0.445 (inactive) | -1.9e-05 (inactive) | 0.00229 (inactive) | 13.5% (inactive) | 26.6% (inactive) |
| OC(CN1CCCCC1)Cn1c(C(F)(F)F)nc2ccccc21 (centres undefined) | 730 | -17.7% (inactive) | 25.1% (inactive) | 122 | -98.5% (inactive) | 95.5 | -0.362 (inactive) | -7.1e-05 (inactive) | 0.00651 (inactive) | 12.8% (inactive) | 24.9% (inactive) |
| Fc1cccc2sc(Nc3nnc(-c4ccco4)o3)nc12 | 404 | -3.6% (inactive) | 2.5% (inactive) | 109 | -0.9% (inactive) | 94.5 | -0.501 (inactive) | -4.9e-05 (inactive) | 0.0148 (active) | -39.7% (inactive) | -83% (inactive) |
| COc1ccccc1-c1nc(SCc2ccccn2)n[nH]1 | 509 | 8.9% (inactive) | 2.6% (inactive) | 99.6 | 32.9% (inactive) | 96.4 | -0.605 (inactive) | -2.8e-05 (inactive) | 0.0058 (inactive) | -21% (inactive) | -28.9% (inactive) |
| COc1ccc(-n2cnnc2SCCC#N)cc1 | 520 | -3.8% (inactive) | -0.2% (inactive) | 82.5 | -115% (inactive) | 122 | -0.549 (inactive) | -2.7e-05 (inactive) | 0.00567 (inactive) | 6.27% (inactive) | 12% (inactive) |
| Cc1ccc(C)c(N2CCN(CCCNC(=O)Cn3cc4c(n3)CCCCC4)CC2)c1 | 771 | -4.3% (inactive) | -55.1% (inactive) | 114 | -60.6% (inactive) | 110 | -0.619 (inactive) | -3.7e-05 (inactive) | 0.00461 (inactive) | 7.36% (inactive) | 19% (inactive) |
